Test results reported in PubChem BioAssay AID1159580 (chemical genetic matrix, 2015).
“And” between values parts separate entries of the source, which are not always exact repeats. Equal values may be shown once. In all, about 5,500 compounds went through this assay and about 2,000 (36%) were called active. Not shown: some 18% with an inconclusive outcome. Cut-off read from the data, not from the text of the source: active = normalized growth mostly below about 0.91 (no sharp cut-off); inconclusive = no clear call, values can overlap the other calls; inactive = mostly above about 0.92. The list shows a part of the results.

Experiment: chemical genetic growth profiling, strain panel (AID 1159580);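 note: tested at 20 µM; growth read once vehicle control cultures reached saturation at 30 °C; 1 = growth at the plate median or of vehicle wells; lower values mean less growth of the strain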
Settings: S. cerevisiae deletion strains, growth OD

Measured: normalized growth

NC(N)=NCCN1CCCCCCC1
active: locus YLR262C, strain YPT6 (second series), hits give low values 1.25 [resistant] | locus YNL209W, strain ssb2, hits give low values 0.87
inactive: locus YAL013W, strain DEP1, hits give low values 1 | locus YAL021C, strain ccr4, hits give low values 1.02 | locus YAL026C, strain drs2, hits give low values 1.02 | locus YAL030W, strain snc1, hits give low values 1.03 | locus YBL061C, strain skt5, hits give low values 1.03 | locus YBR009C, strain hhf1, hits give low values 1.03 | locus YBR021W, strain FUR4, hits give low values 1.01 | locus YBR023C, strain chs3, hits give low values 1.03 | locus YBR171W, strain sec66, hits give low values 1.06 | locus YBR229C, strain ROT2, hits give low values 1 | locus YBR231C, strain swc5, hits give low values 0.999 | locus YBR279W, strain paf1, hits give low values 1.02 | locus YCL011C, strain gbp2, hits give low values 1.04 | locus YCL016C, strain dcc1, hits give low values 1.02 | locus YCL029C, strain bik1, hits give low values 1.01 | locus YCL061C, strain MRC1, hits give low values 1.03 | locus YCL069W, strain vba3, hits give low values 1.03 | locus YCR088W, strain abp1, hits give low values 1.03 | locus YDL005C, strain med2, hits give low values 1.04 | locus YDL035C, strain GPR1, hits give low values 1.01 | locus YDL040C, strain nat1, hits give low values 1.02 | locus YDL074C, strain BRE1, hits give low values 1.01 | locus YDL101C, strain DUN1, hits give low values 1 | locus YDL185W, strain tfp1, hits give low values 1.01 | locus YDL192W, strain arf1, hits give low values 1.03 | locus YDR001C, strain nth1, hits give low values 1.02 | locus YDR069C, strain doa4, hits give low values 1.02 | locus YDR101C, strain arx1, hits give low values 1.01 | locus YDR137W, strain rgp1, hits give low values 1.04 | locus YDR159W, strain sac3, hits give low values 1.05 | locus YDR162C, strain NBP2, hits give low values 1 | locus YDR195W, strain ref2 1.01 | locus YDR297W, strain sur2, hits give low values 1.03 | locus YDR318W, strain mcm21, hits give low values 1.02 | locus YDR334W, strain swr1, hits give low values 1.03 | locus YDR335W, strain msn5, hits give low values 1.03 | locus YDR388W, hits give low values 1.02 | locus YDR392W, strain spt3, hits give low values 0.986 | locus YDR502C, strain sam2, hits give low values 1.01 | locus YEL003W, strain gim4, hits give low values 1.02 | locus YEL037C, strain rad23, hits give low values 1.03 | locus YEL061C, strain CIN8 (second series), hits give low values 1.02 | locus YEL061C, strain CIN8, hits give low values 1.01 | locus YER015W, strain faa2, hits give low values 1.03 | locus YER016W, strain bim1, hits give low values 1.02 | locus YER110C, hits give low values 1.03 | locus YER111C, strain swi4, hits give low values 1.03 | locus YER155C, strain BEM2 (second series), hits give low values 1 | locus YER155C, strain BEM2, hits give low values 0.998 | locus YER167W, strain BCK2, hits give low values 1 | locus YFR010W, strain ubp6, hits give low values 1.03 | locus YGL078C, strain dbp3, hits give low values 1.04 | locus YGL086W, strain mad1, hits give low values 1 | locus YGL167C, strain pmr1, hits give low values 1.05 | locus YGL173C, strain kem1, hits give low values 1.03 | locus YGL227W, strain vid30, hits give low values 1.03 | locus YGL240W, strain doc1, hits give low values 1.02 | locus YGL248W, strain PDE1, hits give low values 1.01 | locus YGL253W, strain hxk2, hits give low values 1.02 | locus YGR078C, strain PAC10, hits give low values 1 | locus YGR135W, strain pre9, hits give low values 1.02 | locus YGR252W, strain gcn5, hits give low values 0.994 | locus YHR013C, strain ard1, hits give low values 1.05 | locus YHR027C, strain rpn1, hits give low values 1.03 | locus YHR030C, strain SLT2, hits give low values 1.01 and 0.977 | locus YHR079C, strain IRE1 (second series), hits give low values 1.02 | locus YHR079C, strain IRE1, hits give low values 0.983 | locus YHR094C, strain hxt1, hits give low values 1.02 | locus YHR129C, strain ARP1, hits give low values 1 | locus YHR142W, strain chs7, hits give low values 1.05 | locus YHR200W, strain rpn10, hits give low values 1.03 | locus YIL066C, strain RNR3, hits give low values 1.01 | locus YIL073C, strain SPO22, hits give low values 1.04 | locus YIL125W, strain kgd1, hits give low values 1.02 | locus YIR030C, strain dcg1, hits give low values 1.02 | locus YJL092W, strain hpr5, hits give low values 1.03 | locus YJL095W, strain BCK1 (second series), hits give low values 1.02 | locus YJL095W, strain BCK1, hits give low values 1.01 and 0.982 | locus YJL115W, strain asf1, hits give low values 1.03 | locus YJL129C, strain trk1, hits give low values 1.06 | locus YJL134W, strain LCB3, hits give low values 1 | locus YJL154C, strain vps35, hits give low values 1.01 | locus YJL164C, strain tpk1, hits give low values 1.04 | locus YJL166W, strain qcr8, hits give low values 1.04 | locus YJL168C, strain set2, hits give low values 1.03 | locus YJL187C, strain SWE1 (second series), hits give low values 1.01 | locus YJL187C, strain SWE1, hits give low values 1.04 | locus YJR043C, strain POL32, hits give low values 1 | locus YJR066W, strain TOR1, hits give low values 0.932 | locus YKL009W, strain mrt4, hits give low values 1.02 | locus YKL068W, hits give low values 1.01 | locus YKL085W, strain MDH1 (second series), hits give low values 1.01 | locus YKL085W, strain MDH1, hits give low values 1.01 | locus YKL160W, strain elf1, hits give low values 1.04 | locus YKR001C, strain vps1, hits give low values 1.03 | locus YKR026C, strain gcn3, hits give low values 1.03 | locus YKR091W, strain srl3, hits give low values 1.02 | locus YLL001W, strain dnm1, hits give low values 1.02 | locus YLL026W, hits give low values 1.03 | locus YLL041C, strain sdh2, hits give low values 1.02 | locus YLR027C, strain aat2, hits give low values 1.02 | locus YLR039C, strain RIC1, hits give low values 1 | locus YLR058C, strain SHM2, hits give low values 1.01 | locus YLR102C, strain apc9, hits give low values 1.02 | locus YLR113W, strain HOG1, hits give low values 0.985 | locus YLR221C, strain rsa3, hits give low values 1.05 | locus YLR258W, strain gsy2, hits give low values 1.03 | locus YLR262C, strain YPT6, hits give low values 1.03 | locus YLR268W, strain sec22, hits give low values 1.02 | locus YLR320W, strain mms22, hits give low values 1.05 | locus YLR330W, strain CHS5, hits give low values 1.01 | locus YLR342W, strain FKS1 (second series), hits give low values 1.02 | locus YLR342W, strain FKS1, hits give low values 1.06 | locus YLR357W, strain rsc2, hits give low values 1.03 | locus YLR370C, strain arc18, hits give low values 1.03 | locus YLR371W, strain rom2, hits give low values 1.02 | locus YLR384C, strain iki3, hits give low values 1.03 | locus YLR418C, strain cdc73, hits give low values 1.03 | locus YML016C, strain PPZ1, hits give low values 1.01 | locus YML032C, strain rad52, hits give low values 1.02 | locus YML120C, strain ndi1, hits give low values 1.04 | locus YML124C, strain tub3, hits give low values 1.03 | locus YMR058W, strain fet3, hits give low values 1.02 | locus YMR078C, strain ctf18, hits give low values 1.02 | locus YMR125W, strain sto1, hits give low values 1.03 | locus YMR129W, hits give low values 1.02 | locus YMR205C, strain PFK2, hits give low values 1.05 | locus YMR223W, strain ubp8, hits give low values 1.02 | locus YMR231W, strain pep5, hits give low values 1.04 | locus YMR307W, strain GAS1, hits give low values 0.992 | locus YNL067W, strain RPL9B, hits give low values 1 | locus YNL071W, strain lat1, hits give low values 1.03 | locus YNL128W, strain TEP1, hits give low values 1.02 | locus YNL183C, strain NPR1, hits give low values 0.959 | locus YNL233W, strain BNI4, hits give low values 1.01 | locus YNL248C, strain rpa49, hits give low values 1.04 | locus YNL250W, strain rad50, hits give low values 1.01 | locus YNL271C, strain bni1, hits give low values 1.02 | locus YNL298W, strain CLA4, hits give low values 1.03 | locus YNL307C, strain MCK1, hits give low values 1.02 | locus YNL322C, strain KRE1 (second series), hits give low values 1.05 | locus YNL322C, strain KRE1, hits give low values 1 | locus YNR049C, strain mso1, hits give low values 1.03 | locus YNR052C, strain pop2, hits give low values 1.01 | locus YOL012C, strain htz1 0.825 | locus YOL147C, strain pex11, hits give low values 1.02 | locus YOR001W, strain rrp6, hits give low values 0.997 | locus YOR061W, strain CKA2, hits give low values 1.01 | locus YOR069W, strain VPS5, hits give low values 1 | locus YOR070C, strain gyp1, hits give low values 1.05 | locus YOR080W, strain dia2, hits give low values 1.03 | locus YOR083W, strain WHI5, hits give low values 1.03 | locus YOR106W, strain vam3, hits give low values 1.05 | locus YOR136W, strain idh2, hits give low values 1.02 | locus YOR144C, strain elg1, hits give low values 1.02 | locus YOR184W, strain ser1, hits give low values 1.03 | locus YOR231W, strain MKK1, hits give low values 0.993 | locus YOR265W, strain rbl2, hits give low values 1.05 | locus YOR270C, strain vph1, hits give low values 1.07 | locus YOR290C, strain snf2, hits give low values 0.981 | locus YOR316C, strain cot1, hits give low values 1.02 | locus YPL051W, strain arl3, hits give low values 1.02 | locus YPL055C, strain LGE1, hits give low values 1.01 | locus YPL078C, strain atp4, hits give low values 1.03 | locus YPL106C, strain sse1, hits give low values 1.02 | locus YPL240C, strain hsp82, hits give low values 1.04 | locus YPL256C, strain CLN2, hits give low values 0.977 | locus YPR119W, strain clb2, hits give low values 1.03 | locus YPR141C, strain kar3, hits give low values 1.02 | locus YPR163C, strain tif3, hits give low values 1.03 | locus YPR167C, strain met16, hits give low values 1.02 | strain wtn01, hits give low values 1.03
